The full ranking holds about 33,000 sequences; the median of “E-score (-0.5 to 0.5)” is about -0.054, and the highest 2% start at about 0.35. For the sample, the highest values were picked, then their nearest neighbours and some sequences at random.

This note sets out measurements from the supplement of paper PMC3334620.

This assay addresses T1, Stb5 (UniProt P38699).
T1 sequence: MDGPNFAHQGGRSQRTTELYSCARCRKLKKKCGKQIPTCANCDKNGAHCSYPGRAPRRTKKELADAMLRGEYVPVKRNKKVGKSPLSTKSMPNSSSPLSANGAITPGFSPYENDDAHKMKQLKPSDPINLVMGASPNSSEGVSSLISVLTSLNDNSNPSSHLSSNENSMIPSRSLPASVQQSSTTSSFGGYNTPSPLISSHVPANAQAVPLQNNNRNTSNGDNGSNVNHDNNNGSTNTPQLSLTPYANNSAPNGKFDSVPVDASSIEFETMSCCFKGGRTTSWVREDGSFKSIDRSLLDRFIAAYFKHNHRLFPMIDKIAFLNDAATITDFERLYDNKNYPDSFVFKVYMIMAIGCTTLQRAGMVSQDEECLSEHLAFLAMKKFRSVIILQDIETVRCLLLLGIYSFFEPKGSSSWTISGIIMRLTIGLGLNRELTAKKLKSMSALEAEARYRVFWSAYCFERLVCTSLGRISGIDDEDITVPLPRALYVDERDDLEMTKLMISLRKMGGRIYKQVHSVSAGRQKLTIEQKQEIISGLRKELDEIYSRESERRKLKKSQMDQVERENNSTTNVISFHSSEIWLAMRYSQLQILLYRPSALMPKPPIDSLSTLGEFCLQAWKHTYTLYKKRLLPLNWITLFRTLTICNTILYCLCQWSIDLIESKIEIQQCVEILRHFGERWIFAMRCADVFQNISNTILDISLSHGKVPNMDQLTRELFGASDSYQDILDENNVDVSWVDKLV
The assay is described as follows: PBM E-score (8-mer binding enrichment) (E-score (-0.5 to 0.5)); higher = stronger / more preferred TF binding. As to conditions: protein concentration: 200 nM; construct: GST-full length. The method in brief: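 Each ungapped eight-base word and its reverse complement, pooled, received an E-score from the Universal PBM Analysis Suite. Underlying scans, normalised with masliner, recorded fluorescent anti-GST bound to GST-tagged yeast transcription factors. These were applied at about 100-200 nM to universal all-10-mer Agilent arrays double-stranded by primer extension.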
As to CAGGTCCG, the “PBM E-score” value is 0.237.

Turning to ACACTATG, the “PBM E-score” value was -0.13.

For CGCCGTTC, the “PBM E-score” value was 0.306.

With GACCACAC, the “PBM E-score” value is -0.152.

For the sequence CTCTCCGA, the “PBM E-score” value is 0.00777.

In the case of CTATACCC, the “PBM E-score” value amounted to 0.229.

As to GGACGGAA, the “PBM E-score” value is 0.133.

For the sequence AGGGCGCC, the “PBM E-score” value is -0.0741.

In the case of CTGCCGTC, the “PBM E-score” value turned out to be 0.121.

In the case of GAGTCCGA, the “PBM E-score” value is 0.286.

With GCTGCTAA, the “PBM E-score” value was 0.122.

As for GCAATGCA, the “PBM E-score” value stood at -0.0992.

Regarding AGGGTTAC, the “PBM E-score” value was -0.0791.

As for CGAGCGGC, the “PBM E-score” value came to 0.318.

On to CAAACACG, for which the “PBM E-score” value was found to be -0.114.

For ACCGGCAC, the “PBM E-score” value was determined as 0.373.

On to ACGGTACG, for which the “PBM E-score” value worked out at 0.214.

Turning to ACAGCGTA, the “PBM E-score” value amounted to -0.0758.

In the case of AAAGACCC, the “PBM E-score” value is 0.0704.

In the case of CTGGGGCC, the “PBM E-score” value was determined as -0.0638.

Regarding AAGCCCGC, the “PBM E-score” value is 0.443.

In the case of TCCGCGGA, the “PBM E-score” value amounted to 0.144.

GCCCCGAA: the “PBM E-score” value was 0.198.

Take CGGCATCA: the “PBM E-score” value turned out to be 0.387.

CGGGTCTC: the “PBM E-score” value is 0.151.

In the case of CACGTCAG, the “PBM E-score” value is -0.163.

As for GAAGGGGC, the “PBM E-score” value stood at -0.11.

In the case of CTTCAAAG, the “PBM E-score” value is -0.124.

ACCCCAGC: the “PBM E-score” value amounted to -0.0864.

Turning to AGTGTAAC, the “PBM E-score” value is -0.175.

CACCGACA: the “PBM E-score” value came out at 0.44.

Regarding ACCAAACG, the “PBM E-score” value worked out at 0.0282.

Take AAACAGAG: the “PBM E-score” value amounted to -0.197.

As to ATAGCACG, the “PBM E-score” value is -0.0126.

Take AGGCCCTA: the “PBM E-score” value is -0.0592.

As for TCGATCGA, the “PBM E-score” value worked out at -0.148.

Take CACCGATA: the “PBM E-score” value is 0.351.

For the sequence ACCGCCTC, the “PBM E-score” value stood at 0.313.

TCACCGAA: the “PBM E-score” value is 0.217.

Turning to GAGGCCGC, the “PBM E-score” value worked out at 0.322.

In the case of GCGGTGCA, the “PBM E-score” value was determined as 0.259.

Turning to ACTCCGGC, the “PBM E-score” value was 0.307.

Turning to CAGCGTAG, the “PBM E-score” value is -0.0828.

As for ACCCCGAT, the “PBM E-score” value was determined as 0.441.

With AGGCCCGA, the “PBM E-score” value amounted to 0.314.

Turning to CGGATATA, the “PBM E-score” value is 0.443.

Turning to GCCTTCGA, the “PBM E-score” value is -0.137.

Regarding ACGGTGAG, the “PBM E-score” value was determined as 0.141.

With CATTTCTA, the “PBM E-score” value came to 0.0892.

Turning to CCGCCGGA, the “PBM E-score” value was 0.309.

Regarding AGGGTGTA, the “PBM E-score” value came to -0.236.

As to AGCGGACC, the “PBM E-score” value is 0.359.

With TCTGCAGA, the “PBM E-score” value worked out at 0.00207.

On to ACCCGATC, for which the “PBM E-score” value is 0.19.

Take GAGCGGAC: the “PBM E-score” value worked out at 0.376.

As for AATAGAAT, the “PBM E-score” value came to -0.187.

Take CAAACACA: the “PBM E-score” value came to -0.126.

CGGACTAA: the “PBM E-score” value was 0.428.

For the sequence CTATTCCC, the “PBM E-score” value was 0.136.

GCCGACGC: the “PBM E-score” value was 0.316.

Consider AAGGCCGG, for which the “PBM E-score” value was 0.407.

Regarding CTGACTTC, the “PBM E-score” value is 0.00183.

On to AGTCCACC, for which the “PBM E-score” value amounted to 0.0594.

For the sequence GGGTTTAA, the “PBM E-score” value was 0.398.

Take AGAGTCCT: the “PBM E-score” value is -0.216.

As for GTCCTCAA, the “PBM E-score” value was -0.137.

On to GGCCGACA, for which the “PBM E-score” value is 0.327.

CCCGGTGC: the “PBM E-score” value is 0.315.

In the case of CCGGTGTA, the “PBM E-score” value turned out to be 0.366.

Regarding ACGGATAT, the “PBM E-score” value is 0.367.

As to CGCTTGGA, the “PBM E-score” value was -0.0324.

With CAAGAAGG, the “PBM E-score” value amounted to -0.193.

Consider GCCTCGCA, for which the “PBM E-score” value came out at -0.0909.

Regarding ATGTCCGG, the “PBM E-score” value is 0.415.

As for CACGCTGG, the “PBM E-score” value was -0.14.

In the case of GCTCGGAC, the “PBM E-score” value was 0.242.

Consider AAAGCACC, for which the “PBM E-score” value amounted to 0.311.

CCTCGGTA: the “PBM E-score” value is 0.223.

In the case of TCCAGAGA, the “PBM E-score” value was -0.208.

As for AAGTGCGA, the “PBM E-score” value is 0.187.

Take AACTCCGT: the “PBM E-score” value turned out to be 0.444.

CACTCCGC: the “PBM E-score” value was found to be 0.307.

With AAGGACCA, the “PBM E-score” value is -0.0213.

Take CGGTCACG: the “PBM E-score” value is 0.149.

Regarding AGACCCGA, the “PBM E-score” value was 0.287.

As to CGACGGTC, the “PBM E-score” value is 0.315.

Take AGACTTGG: the “PBM E-score” value was -0.17.

On to CATCCCGA, for which the “PBM E-score” value is 0.1.

Consider ACGAGGCA, for which the “PBM E-score” value is -0.206.

CCCCGACG: the “PBM E-score” value stood at 0.449.

On to CGAACCCG, for which the “PBM E-score” value was 0.103.

For CAAGATGA, the “PBM E-score” value came out at -0.286.

On to GGTGATAC, for which the “PBM E-score” value came out at 0.369.

On to CCCGTGAC, for which the “PBM E-score” value amounted to 0.155.

As for ACCGACGT, the “PBM E-score” value was determined as 0.355.

For the sequence CTTCCCTA, the “PBM E-score” value came to -0.161.

In the case of CAGTTCGG, the “PBM E-score” value is 0.206.

On to CCCAACCA, for which the “PBM E-score” value amounted to -0.0714.

As for GCCCCCAC, the “PBM E-score” value was 0.0261.

As for CGGTGTGA, the “PBM E-score” value amounted to 0.441.

With GCACCTCA, the “PBM E-score” value came out at -0.199.

For GCGGGGGA, the “PBM E-score” value worked out at 0.261.

CTCGTCCA: the “PBM E-score” value worked out at -0.102.

With CTCAGAAC, the “PBM E-score” value is -0.191.

Take AGCCCGCT: the “PBM E-score” value is 0.317.

As for AAACGAAG, the “PBM E-score” value is -0.0773.

With AAACCCGC, the “PBM E-score” value amounted to 0.414.

For the sequence AAATGTTC, the “PBM E-score” value was -0.138.

CCCTCACC: the “PBM E-score” value came out at -0.225.

On to CACAAAAG, for which the “PBM E-score” value came out at 0.0345.
